Here are results for six molecules from PubChem BioAssay.

Test [1] can be described thus: blockers of polyQ-driven CASP3 activation – cell-based (AID 1583). The conditions noted are these: polyglutamine-induced caspase-3 activation, cell assay; stronger effect = higher value;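 tested at 10 µM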.
Test [2] can be described thus: yeast 75Q aggregation reduction – 75Q-TubU reporter (AID 1593). The conditions noted are these: Yeast 75Q polyglutamine aggregation reporter.
Test [3] is described as follows: restoration of touch response, mutant HTT neurons – whole organism, C. elegans mechanosensory neurons, N-terminal huntingtin (AID 1599). The conditions noted are these: C. elegans polyQ-huntingtin mechanosensory neurons, stronger effect = higher value.
Test [4] is described as follows: blockers of cytochrome c efflux from mitochondria – biochemical, purified mitochondria (AID 1603).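 Further: mouse liver mitochondria challenged with calcium chloride; signal normalized to the plate average as 100%.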 To be noted: stronger effect = lower value.
Test [5] in a line: polyglutamine aggregate formation blockers (AID 1604). To be noted: polyglutamine-induced protein aggregation inhibition assay; stronger effect = higher value; tested at 2.5 µM.
Test [6] can be described thus: glutamate transport activators, MN-1 cells, MN-1 cell line (AID 1612).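 Further: tested at 1 µM final; 0% = mean of DMSO vehicle wells on each plate; positive means more glutamate uptake than control and negative means less.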 The conditions noted are these: MN-1 motor neuron cells, stronger effect = higher value.
Test [7] in a line: GFP-Q80 aggregate reduction, neuronal-like cells, cell-based, NGF-treated PC12, GFPQ80 (AID 1614).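 Further: lower means fewer inclusions and 0 means no inclusions at all.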 The conditions noted are these: PC12 NGF-treated GFP-polyQ80 inclusion reduction.
Test [8] can be described thus: 75Q-TubH aggregate inhibition, S. cerevisiae, yeast (AID 1616). The conditions noted are these: S. cerevisiae 75Q-TubH polyglutamine aggregation suppression; stronger effect = higher value.
Test [9] in a line: P. berghei load reduction in hepatocytes – cell-based, HepG2, luciferase luminescence, HepG2 viability, primary screen (AID 624349; in the data active means parasite load remaining mostly below about 12%, no sharp cut-off; inactive means mostly above about 10%;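 further: 100% = mean of DMSO negative control wells on the same plate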). The conditions noted are these: P. berghei liver stage in HepG2, luciferase luminescence, concentration not given here; parasite load remaining: stronger effect = lower value; viability: measured here: HepG2 viability without parasites.
A short description of test [10]: EMT-state selective cytotoxicity in co-culture – imaging, PC-3E GFP, TEM4-18 mCherry, primary screen (AID 1345086).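 On all read-outs here: cells exposed to compound for 72 h before imaging.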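 On red/green cell ratio (normalised): normalised mesenchymal count divided by normalised epithelial count so high means epithelial killing.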 To be noted: PC-3E GFP / TEM4-18 mCherry co-culture, imaging cell counts, at 1 µM; for red/green cell ratio (normalised): actives lie on both sides, counts scaled to control wells, 1 = unselective.
Where [11] appears, read: measured here: epithelial PC-3E GFP cell survival.
Setting [12] is: measured here: mesenchymal TEM4-18 mCherry cell survival.

For part of these data: Entries with a potency or affinity are not part of this list. Calls of active or inactive are those of the source.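 How the source made its calls, unless noted: active means compounds killing one labelled cell type while sparing the other, by normalised counts and ratio limits, not self-fluorescent; inactive means the rest.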

Turning to `CC(=O)O[C@@H]1CC2C(C)(C)C(=O)C=C[C@]2(C)C2CC[C@@]3(C)[C@H](c4ccoc4)OC(=O)[C@H]4O[C@]43[C@@]21C` (stereo not given in full), the inhibition – broadly, the relative decrease from the control value, in per cent – in test [1] was -6.23%. Moreover, the score in test [2] amounted to 0.97. Further, the rescue above control in test [3] is -3.01. In [4], the cytochrome c release ratio is 1.1. Also, the inhibition of aggregation in test [5] was determined as 36%. For the same molecule, the glutamate uptake change in [6] was -11.6%. The same molecule registered an inclusion score in test [7] of 2. Besides, in test [8], the aggregation suppression score was found to be 0.57. In test [9], the parasite load remaining was 2.66% (inactive) and the viability (as a rule, a per cent measure of how many cells are alive, often set against a control) is 98.4%. In test [10], the red/green cell ratio (normalised) is 1.12 (inactive). Besides, the normalised cell number in test [10] (setting [11]) was found to be 0.89. In test [10] (setting [12]), the normalised cell number turned out to be 0.99.

As to `NC[C@H]1O[C@H](O[C@H]2C(O[C@@H]3O[C@H](CO)[C@@H](O)[C@H]3O)[C@@H](O)[C@H](N)C[C@@H]2N)[C@H](N)[C@@H](O)[C@@H]1O` (stereo not given in full), the inhibition in [1] is -18.6%. This molecule also came in with a score in [2] of 1.41. Moreover, the rescue above control in test [3] is -3.87. Moreover, in [4], the cytochrome c release ratio stood at 0.95. Besides, the inhibition of aggregation in test [5] was determined as 51%. Further, the glutamate uptake change in [6] is -16.8%. For the same molecule, the inclusion score in [7] came to 2. In test [8], this molecule gave an aggregation suppression score of 0.969. Besides, in test [9], the parasite load remaining is 166% (inactive) and the viability is 89%. Besides, in test [10], the red/green cell ratio (normalised) is 0.87 (inactive). This molecule came in with a normalised cell number in [10] (setting [11]) of 1.26. The molecule further gave a normalised cell number in test [10] (setting [12]) of 1.1.

Take `CC(C)(C)NC[C@@H](O)COc1nsnc1N1CCOCC1`: in test [1], the inhibition amounted to 6.36%. The same molecule gave a score in [2] of 1.66. In [3], this molecule returned a rescue above control of -14.1. In test [4], the cytochrome c release ratio was 1.02. Also, the inhibition of aggregation in test [5] was -23.4%. Also, the glutamate uptake change in test [6] is 14.7%. In addition, in test [7], the inclusion score is 2. Moreover, the aggregation suppression score in test [8] stood at 1.29. Also, in [9], the parasite load remaining is 198% (inactive) and the viability came to 72.4%. Also, in [10], the red/green cell ratio (normalised) was 1.2 (inactive). This molecule also had a normalised cell number in test [10] (setting [11]) of 0.88. The normalised cell number in [10] (setting [12]) was determined as 1.05.

For the molecule `NC(COCc1ccccc1)C(=O)O` (stereo not given), the inhibition in test [1] was determined as 2.09%. In [2], this molecule displayed a score of 1.43. Also, the rescue above control in test [3] worked out at 1.64. The cytochrome c release ratio in test [4] came to 0.75. For the same molecule, the inhibition of aggregation in test [5] came out at 85.8%. For the same molecule, the glutamate uptake change in [6] is 3.63%. The molecule further gave an inclusion score in [7] of 2. This molecule also returned an aggregation suppression score in test [8] of 1.4. Besides, the red/green cell ratio (normalised) in test [10] was 0.87 (inactive). The normalised cell number was 1.19 in test [10] (setting [11]) and 1.04 in test [10] (setting [12]).

For the molecule `CC1(C)C2CC[C@]3(C)C(C(=O)C=C4[C@@H]5C[C@@](C)(C(=O)O)CC[C@]5(C)CC[C@]43C)[C@@]2(C)CC[C@@H]1O` (stereo not given in full), the inhibition in test [1] was determined as 22.2%. This molecule also yielded a score in [2] of 2.09. In addition, the rescue above control in test [3] amounted to 12. In addition, the cytochrome c release ratio in test [4] was determined as 0.78. The inhibition of aggregation in [5] was 25.7%. Further, in test [6], the glutamate uptake change was -84.4%. In addition, the aggregation suppression score in test [8] was 1.4. In addition, the parasite load remaining in [9] was 94.2% (inactive). In [9], the viability was 71%. Besides, the red/green cell ratio (normalised) in test [10] was 0.98 (inactive). In addition, the normalised cell number is 0.92 in test [10] (setting [11]) and 0.89 in [10] (setting [12]).

For the molecule `CCCC(=O)Nc1ncnc2c1ncn2C1O[C@@H]2COP(=O)(O)O[C@H]2[C@H]1OC(=O)CCC` (stereo not given in full), the inhibition in [1] is -71.1%. In test [2], the score came out at 1.26. In test [3], this molecule displayed a rescue above control of 1.51. Moreover, the cytochrome c release ratio in test [4] was 0.87. Further, the inhibition of aggregation in [5] is 77.8%. In addition, in test [6], the glutamate uptake change came out at 4.01%. Also, the inclusion score in test [7] is 2. The molecule also returned an aggregation suppression score in test [8] of 1.79. The parasite load remaining in test [9] is 129% (inactive). This molecule also returned a viability in test [9] of 95%. In [10], the red/green cell ratio (normalised) is 0.94 (inactive). Moreover, the normalised cell number was determined as 0.93 in [10] (setting [11]) and 0.88 in [10] (setting [12]).
